From PubChem BioAssay (NCI)
The panel holds about 83,000 compounds, 20% with a hit somewhere; the sample as a whole holds those more often.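 In brief: 96-well plates, 48 h treatment, single concentration, percent growth endpoint.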 Active and inactive are the calls of the source. How the source made its calls: active means growth percent below 10; inactive means the rest.

Experiments:
Assay in all cases: NCI-60 one-dose screen, 48 h (100 = growth as untreated, 0 = no growth, -100 = all killed)
Details in all cases: 10 µM
[1] = system: NCI-H23 lung
[2] = system: NCI-H226 lung
[3] = system: NCI-H322M lung
[4] = system: HOP-62 NSCLC
[5] = system: NCI-H460 lung
[6] = system: NCI-H522 lung
[7] = system: A549/ATCC NSCLC
[8] = system: 786-0 renal
[9] = system: COLO 205 colon
[10] = system: DU-145 prostate

Measured: growth

CCN(CCCCCCCCCCN1CC(=O)N(CCCCCCCCCCN(CC)Cc2ccccc2OC)CC1=O)Cc1ccccc1OC
inactive: [3] 18.4%
active: [1] -26.1% | [2] -2.55% | [4] -71.6% | [5] -93.3% | [6] -74% | [7] -48.8% | [8] -72.5% | [9] -91.6% | [10] -52.9%

Cc1ccc(C(=O)N2C/C(=C/c3ccccc3)C(=O)/C(=C/c3ccccc3)C2)cc1
inactive: [1] 78.6% | [2] 71.2% | [3] 80.5% | [4] 76.9% | [5] 90% | [6] 69% | [7] 84% | [8] 53.6% | [9] 76.7% | [10] 58.3%

COc1ccc2c(c1)C(=O)c1c-2c(OCCN(C)C)nc2ccccc12
inactive: [1] 41.5% | [2] 45.5% | [4] 30.8% | [6] 21.2% | [7] 14% | [8] 33.7% | [9] 23.4% | [10] 27%
active: [3] -5.17% | [5] 2.29%

COc1ccc(-c2nn(-c3cccc(NC(=O)c4ccc5c(c4)OCCO5)c3)cc2-c2ccncc2)cc1Cl
inactive: [1] 45.9% | [2] 47.6% | [3] 54.4% | [4] 30.9% | [7] 18.7% | [8] 14.7% | [10] 39.8%
active: [5] 9.42% | [6] -32.2% | [9] -6.14%

COc1ccc(/C=C2/CN(C(=O)c3ccccc3F)C/C(=C\c3ccc(OC)cc3)C2=O)cc1
inactive: [1] 73.6% | [2] 57.8% | [3] 82.9% | [4] 75.8% | [5] 94% | [6] 38.3% | [7] 63.2% | [8] 56.9% | [9] 59.1% | [10] 42.1%

N#Cc1cccc(OCc2nc(N)nc(N)c2-c2ccc(Cl)c(Cl)c2)c1
active: [6] 8.77% | [7] 7.65%
inactive: [1] 32.9% | [2] 46.7% | [3] 24.7% | [4] 35.9% | [5] 11.5% | [8] 19.4% | [9] 34.1% | [10] 25.3%

O=C1OCC2=C1C(c1cccc(Br)c1)c1cc3c(cc1N2CCO)CCC3 (stereo not given)
inactive: [1] 21.1% | [3] 36.8% | [4] 28.4% | [7] 12.5% | [8] 19.1%
active: [2] -15.7% | [5] -6.92% | [6] -31.4% | [9] -29.1% | [10] -28.9%

COc1ccc(OC)c(/C=C/c2nc(SCc3ccccc3)n(-c3ccc(Cl)cc3)n2)c1
inactive: [1] 54.3% | [2] 72.7% | [3] 82.9% | [4] 79.4% | [5] 24.4% | [6] 66.6% | [7] 46.5% | [8] 48.8% | [9] 114% | [10] 77.7%

Nc1nc(Nc2ccccc2)n[nH]1
inactive: [1] 94.7% | [2] 96.8% | [3] 108% | [4] 92.3% | [5] 108% | [6] 17.7% | [7] 34.8% | [8] 101% | [9] 114% | [10] 117%

COc1ccc(-c2nn(-c3cccc(NC(=O)Nc4ccccc4)c3)cc2-c2ccncc2)cc1Cl
inactive: [1] 42.6% | [2] 70.6% | [3] 39.5% | [4] 46% | [8] 42.2% | [10] 50.1%
active: [5] 4.93% | [6] 5.77% | [7] -4.41% | [9] -50.6%

O=c1cc(-c2ccccc2)[nH]n1-c1nc2ccccc2[nH]1
inactive: [1] 56.1% | [2] 67.7% | [3] 49.9% | [4] 48% | [5] 20.7% | [6] 21.6% | [7] 30.7% | [8] 50.1% | [9] 106% | [10] 61.1%

Cc1occc1-c1nnc(SCC(=O)c2ccc(NC(=O)CC(C)C)cc2)o1
inactive: [1] 110% | [2] 109% | [3] 106% | [4] 99.6% | [5] 108% | [6] 81.9% | [7] 87.7% | [8] 96.3% | [9] 110% | [10] 109%

CCCCCCCCCCCCCCCC(=O)OC1[C@@H](OC(=O)CCCCCCCCCCCCCCC)[C@@H](C(=O)N[C@@H](CCCCN)C(=O)OC)O[C@H]1n1cnc2c(=O)[nH]c(NC(=O)C(C)C)nc21 (stereo not given in full)
inactive: [1] 97.8% | [2] 102% | [3] 89.6% | [4] 104% | [5] 101% | [6] 84.4% | [7] 99.8% | [8] 98.1% | [9] 101% | [10] 107%

CCOC(=O)N1C=CC2C=CC1C1C=CC=CC2N1C(=O)OCC (stereo not given)
inactive: [1] 108% | [2] 91% | [3] 106% | [4] 106% | [5] 103% | [6] 89.3% | [7] 94.8% | [8] 105% | [9] 117% | [10] 112%

c1ccc2c(c1)oc1c3c(ccc12)NCCC3
inactive: [1] 86% | [2] 90.9% | [3] 91.8% | [4] 97.6% | [5] 99% | [6] 80.9% | [7] 90.3% | [8] 90.5% | [9] 114% | [10] 103%

CCn1cc(C(=O)O)c(=O)c2cnc(N3CCCC3)nc21
inactive: [1] 105% | [2] 94.5% | [3] 97.3% | [4] 108% | [5] 110% | [6] 101% | [7] 96.1% | [8] 92.6% | [9] 111% | [10] 119%

Clc1ccc(Nc2ccnc(NCCNc3ccnc4cc(Cl)ccc34)n2)cc1
active: [5] 7.77% | [6] -34.5% | [8] -62% | [9] -91%
inactive: [1] 47.6% | [2] 63.3% | [3] 20.1% | [4] 66.7% | [7] 10.8% | [10] 36%

COc1ccc2c(c1OC)O/C(=C\c1ncc([N+](=O)[O-])n1C)C2=O
inactive: [2] 66.6% | [3] 84.1% | [4] 56% | [7] 19.3% | [8] 17.9%
active: [1] -17.1% | [5] -20.8% | [6] -54.5% | [9] -55.6% | [10] -24.7%

O=C(N/N=C/c1ccccc1)C(Oc1ccccc1)c1ccccc1 (stereo not given)
inactive: [1] 89.1% | [2] 97.5% | [3] 94.2% | [4] 95% | [5] 94.5% | [6] 65.5% | [7] 111% | [8] 107% | [9] 109% | [10] 107%

CCN1CCN(c2nc3ccccc3c3c(=O)c4ccccc4sc23)CC1
inactive: [1] 64.2% | [2] 49.5% | [3] 68.4% | [4] 39.4% | [5] 20% | [6] 35.4% | [7] 31% | [8] 47% | [9] 10.7% | [10] 33%

CC/C(=C(/c1ccc(OCCN(C)C)cc1)c1ccc(OC(=O)CCCCCCCCC(=O)c2c(C)[nH]c(/C=C3\N=C(c4ccc[nH]4)C=C3OC)c2C)cc1)c1ccccc1
inactive: [1] 88% | [2] 52.6% | [3] 77% | [4] 75.9% | [5] 46.9% | [6] 54.5% | [7] 50% | [8] 63.9% | [9] 88% | [10] 67.6%

CCc1ccc2c(c1)N(CCO)C1=C(C(=O)OC1)C2c1cc(OC)c(OC)c(OC)c1 (stereo not given)
active: [2] 3.03% | [5] 2.43% | [6] -40.4% | [9] -69.3% | [10] -28.3%
inactive: [1] 19.5% | [3] 13.7% | [4] 28.8% | [7] 16.3% | [8] 20.2%

COc1cccc(NC(=O)c2sc3nc4c(cc3c2N)C(O)CCC4)c1 (stereo not given)
active: [6] -10.5% | [9] -7.73% | [10] -10.9%
inactive: [1] 33.1% | [2] 66.9% | [3] 44.5% | [4] 32.6% | [5] 10.2% | [7] 22.3% | [8] 43.5%

COc1ccc(-n2c(SCc3cc(OC)c(OC)c(OC)c3)nc3ccc(C)cc3c2=O)cc1
inactive: [1] 69.2% | [2] 73.4% | [3] 80.3% | [4] 65.2% | [5] 73.8% | [6] 39.4% | [7] 51% | [8] 84.1% | [9] 32.7% | [10] 94.9%

CC(C)N(CCNc1nc(C(Cl)(Cl)Cl)nc2cc(Cl)ccc12)C(C)C
inactive: [3] 33.5%
active: [1] -0.581% | [2] 0.531% | [4] -41.4% | [5] -45.6% | [6] -68.4% | [7] -41.6% | [8] -76.4% | [9] -89.8% | [10] -15%

COc1ccc(Cl)cc1-n1nnc(-c2nc3ccccc3[nH]2)c1N
inactive: [1] 92.8% | [2] 60% | [3] 75% | [4] 37.3% | [5] 27.7% | [6] 68.6% | [7] 61.8% | [8] 58.1% | [9] 98.1% | [10] 93.4%

Nc1ccn(C2CC(O)C(CO)O2)c(=O)n1 (stereo not given)
inactive: [1] 105% | [2] 99.1% | [3] 223% | [4] 98.8% | [5] 102% | [6] 109% | [7] 108% | [8] 100% | [9] 108% | [10] 120%

COc1cccc(-c2cc(-c3cccc(NS(C)(=O)=O)c3)nc(N)c2C#N)c1O
active: [5] 8.75% | [6] 0.405% | [9] -6.05%
inactive: [1] 26.7% | [2] 74.5% | [3] 34.6% | [4] 52.1% | [7] 31% | [8] 49.4% | [10] 15.1%
